Experiment [1] in a line: Nuclear factor erythroid 2-related factor 2/antioxidant responsive element (Nrf2/ARE) small molecule agonists: qHTS cell viability counter screen in human keratinocytes (AID 1919968; active = well fitted cell-killing curve with a large enough effect in the repeat runs; note: nearly all actives have a fitted effect of over 55% in size; note: potency is the fitted concentration of half-maximal effect). The essentials: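 Parallel cytotoxicity read: KeratinoSens HaCaT cells, compound treatment 23 h, viability by CellTiter-Fluor fluorescence 1 h post-reagent.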
Background: In qHTS, concentration-response curves come from the screen itself.

A short description of experiment [2]: Nuclear factor erythroid 2-related factor 2/antioxidant responsive element (Nrf2/ARE) small molecule agonists: luciferase reporter gene qHTS assay in human keratinocytes (AID 1919969). Note: nearly all actives have a fitted effect of over 35% in size. Note: potency is the fitted concentration of half-maximal effect. In general terms: In a reporter assay the amount or activity of a reporter protein is the signal.
Experiment [3] has as its target Gonadotropin-releasing hormone receptor (Homo sapiens) (UniProt P30968). Put plainly: Human gonadotropin-releasing hormone receptor (GnRHR) small molecule agonists, calcium flux assay in GnRHR-HEK293 cells (AID 1920063). Note: nearly all actives have a fitted effect of over 35% in size. Note: potency is the fitted concentration of half-maximal effect. Put shortly: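 Calcium flux, agonist mode, human GnRHR stably integrated in HEK293; dye 1 h at 37 C before compound; Ex/Em=480/540 kinetic read, 3 min; 15 concentrations, triplicate.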
(Calcium flux is commonly read through the fluorescence of an indicator in the cells.)

Experiment [4] in a line: G protein-coupled receptor (GPCR) small molecule agonists, calcium flux assay: HEK293 wild type cell line counter screen (AID 1920065). The essentials: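 Non-specific calcium responders were flagged by adding DMSO-dissolved compounds to dye-loaded cells and reading 480/540 nm fluorescence each second for 3 min; ATP served as positive control.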
A short description of experiment [5]: p53 small molecule agonists, cell-based qHTS assay with human liver microsomes (AID 1963577).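 Note: p53 response element beta-lactamase reporter cells with liver microsomes plus NADPH.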 The essentials: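 With metabolic activation: human liver microsomes (0.5 mg/mL final) plus NADPH (0.5 mg/mL final) added alongside compounds to p53RE-bla cells; 16 h 37 C exposure; beta-lactamase read by LiveBLAzer fluorescence.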
The nature of experiment [6]: p53 small molecule agonists, cell-based qHTS assay with rat liver microsomes (AID 1963578). Put shortly:
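Metabolic activation by rat liver microsomes and NADPH, each 0.5 mg/mL final, added right after compounds to p53RE-bla reporter cells (4,000/well, plated 5 h earlier). 16 h at 37 C, then LiveBLAzer substrate for 2 h at room temperature in the dark; fluorescence read-out.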

The nature of experiment [7]: p53 small molecule agonists, cell-based qHTS assay with human liver microsomes: qHTS cell viability counter screen (AID 1963579). Note: nearly all actives have a fitted effect of over 45% in size. The essentials:
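Metabolic activation used human liver microsomes and NADPH, both 0.5 mg/mL final, over 16 hours at 37 C on p53RE-bla cells (4,000/well). Cytotoxicity measured by CellTiter-Glo luminescence, 30 min at room temperature.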

Experiment [8] in a line: p53 small molecule agonists, cell-based qHTS assay with rat liver microsomes: qHTS cell viability counter screen (AID 1963580). Note: nearly all actives have a fitted effect of over 45% in size. The essentials: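 Cytotoxicity counter screen: intracellular ATP measured by CellTiter-Glo luminescence in the same wells as the beta-lactamase reporter read, on HCT-116 p53RE-bla cells exposed 16 h at 37 C to compounds with rat liver microsomes and NADPH, each 0.5 mg/mL final.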

Experiment [9] is described as follows: p53 small molecule agonists, cell-based qHTS assay: qHTS cell viability counter screen (AID 1963581). Note: nearly all actives have a fitted effect of over 45% in size. The essentials:
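Multiplexed with the reporter read, a CellTiter-Glo step (30 min, room temperature) gauges ATP-based viability of HCT-116 p53RE-bla cells after 16 h compound incubation at 37 C.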

For experiment [10], the target named is 5-hydroxytryptamine receptor 2A (Homo sapiens) (UniProt P28223). Put plainly: 5-hydroxytryptamine receptor 2A (HTR2A) small molecule antagonists, cell-based qHTS assay (AID 1963586). Note: nearly all actives have a fitted effect of over 45% in size. Put shortly:
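CHO cells stably expressing human HTR2A were plated for 18 h at 37 C, then loaded with calcium dye for 1 h. Compounds were preincubated 5 min at room temperature before DOI (4 nM solution) was added. Kinetic fluorescence was read for 3 min.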

For experiment [11] the target is unchanged. Description: 5-hydroxytryptamine receptor 2A (HTR2A) small molecule agonists, cell-based qHTS assay (AID 1963587). Note: nearly all actives have a fitted effect of over 30% in size. Put shortly:
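CHO cells stably expressing human HTR2A, plated 18 h, loaded with calcium dye 1 h at 37 C. Agonist mode: compounds added and intracellular calcium fluorescence recorded kinetically for 2 min at 1 sec intervals.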

Experiment [12] addresses Muscarinic acetylcholine receptor M1 (Homo sapiens) (UniProt P11229). Put plainly: Cholinergic receptor muscarinic 1 (CHRM1) small molecule antagonists, cell-based qHTS assay (AID 1963588). Note: nearly all actives have a fitted effect of over 40% in size. Note: potency is the fitted concentration of half-maximal effect. Put shortly:
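Compounds were tested at 15 concentrations in three independent runs. Dye-loaded CHRM1-CHO cells were exposed 5 min at room temperature before stimulation by acetylcholine added at 50nM. Intracellular calcium was read kinetically on FDSS for 3 min.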

Experiment [13] has the same target. Put plainly: Cholinergic receptor muscarinic 1 (CHRM1) small molecule agonists, cell-based qHTS assay (AID 1963589). Note: nearly all actives have a fitted effect of over 35% in size. Note: potency is the fitted concentration of half-maximal effect. Put shortly: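 qHTS, 15-point titration, 3 independent runs: compounds pin-transferred onto dye-loaded CHRM1-CHO cells (human M1), calcium fluorescence followed every second to detect agonism.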
Experiment [14] can be described thus: cAMP Responsive Elements (CRE) small molecule agonists, cell-based qHTS assay (AID 1963590). Put shortly: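 Quantitative HTS for CRE agonists: HEK 293T CRE-bla cells, overnight plating, 3 h compound incubation at 37 C/5% CO2, then 2 h room-temperature LiveBLAzer B/G FRET substrate loading.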
Experiment [15] can be described thus: cAMP Responsive Elements (CRE) small molecule antagonists, cell-based qHTS assay (AID 1963591; active = well fitted inhibition curve with a large enough effect in the signal ratio in the repeat runs, not every such curve was filed as active; the % refers to the signal ratio). Put shortly: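 Fluorescence intensity from cleaved LiveBLAzer B/G substrate (2 h, room temperature) quantified CRE-bla activity in HEK 293T cells exposed 3 h to compound with 0.25 uM final NKH477.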
In experiment [16] the target is Beta-2 adrenergic receptor (Homo sapiens) (UniProt P07550). Put plainly: Adrenergic beta2 receptor (ADRB2) small molecule antagonists, cell-based qHTS assay (AID 1963592). Note: series mostly up to about 92 µM; nearly all actives have a fitted effect of over 50% in size. The essentials:
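Assay format: CHO-ADRB2 cells, 18-20hr seeding at 37C/5% CO2, then compound plus 1nM isoproterenol agonist mix for 0.5hr RT. Homogeneous time-resolved fluorescence cAMP detection after 1hr, expressed as 665/615 nm ratio.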

Experiment [17] deals with D(2) dopamine receptor (Homo sapiens) (UniProt P14416). Put plainly: Dopamine D2 receptor (DRD2) small molecule agonists, cell-based qHTS assay (AID 1963594). Note: nearly all actives have a fitted effect of over 35% in size. The essentials:
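HEK293 cells stably expressing human DRD2, pre-treated with PDE inhibitor Ro20-1724 (0.1 mM final) and compound 10 min at room temperature, then stimulated with NKH477 (200nM […]) for 30 min. cAMP read by HTRF (665/620 nm).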

For experiment [18] the target is unchanged. Put plainly: Dopamine D2 receptor (DRD2) small molecule antagonists, cell-based qHTS assay (AID 1963595; active = well fitted inhibition curve with a large enough effect in the signal ratio in the repeat runs, with a control signal flat; the % refers to the signal ratio). Put shortly:
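Readout: HTRF cAMP, cAMP-d2 competing with cellular cAMP for anti-cAMP cryptate, read after 1 h. Cells: DRD2-HEK293. Conditions: 0.1 mM Ro20-1724, 12 nM quinpirole, 200 nM NKH477, 30 min RT.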

A short description of experiment [19]: p53 small molecule agonists, cell-based qHTS assay (AID 1963582; active = well fitted activation curve with a large enough effect in the signal ratio in the repeat runs, not every such curve was filed as active; the % refers to the signal ratio). Put shortly:
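Beta-lactamase reporter cells (p53RE-bla) treated with compounds for 16 h at 37 C; FRET substrate, 2 h, room temperature; fluorescence intensity.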

Experiment [20] has as its target Beta-2 adrenergic receptor (Homo sapiens) (UniProt P07550). Description: Adrenergic beta2 receptor (ADRB2) small molecule agonists, cell-based qHTS assay (AID 1963593).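 For activation: CHO cells stably overexpressing human ADRB2.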 Note: potency is the fitted concentration of half-maximal effect. The essentials:
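CHO cells stably over-expressing ADRB2 were plated overnight at 37C, then dosed with compounds plus a stimulation mix containing 100uM IBMX and 25uM Ro-20-1724 for 0.5hr at room temperature. cAMP was measured by HTRF competition, 1hr.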

Several values for one entry are separate records, joined by “and”; a condition that tells them apart may be missing. Equal entries are not always repeated. Inconclusive results are not listed. The source holds several records for some structures; these can differ, active in one and inactive in another. Activity calls are given as the source filed them. Unless noted, calls come from the whole dose curve.

Sequence of Muscarinic acetylcholine receptor M1 (Homo sapiens) (P11229 whole entry, looked up): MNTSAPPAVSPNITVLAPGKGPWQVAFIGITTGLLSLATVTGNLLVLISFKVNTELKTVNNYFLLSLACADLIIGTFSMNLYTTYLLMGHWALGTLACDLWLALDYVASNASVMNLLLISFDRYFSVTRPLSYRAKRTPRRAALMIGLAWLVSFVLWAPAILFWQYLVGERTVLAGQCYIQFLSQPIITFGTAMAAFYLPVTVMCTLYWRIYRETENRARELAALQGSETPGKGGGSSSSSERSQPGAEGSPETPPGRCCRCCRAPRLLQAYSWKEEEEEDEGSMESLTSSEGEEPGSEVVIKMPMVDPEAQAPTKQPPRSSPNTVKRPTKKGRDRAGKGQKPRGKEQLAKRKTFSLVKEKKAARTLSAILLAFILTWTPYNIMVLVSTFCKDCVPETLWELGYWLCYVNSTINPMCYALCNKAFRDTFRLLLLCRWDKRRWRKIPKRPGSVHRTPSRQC
Sequence of Beta-2 adrenergic receptor (Homo sapiens) (P07550 whole entry, looked up): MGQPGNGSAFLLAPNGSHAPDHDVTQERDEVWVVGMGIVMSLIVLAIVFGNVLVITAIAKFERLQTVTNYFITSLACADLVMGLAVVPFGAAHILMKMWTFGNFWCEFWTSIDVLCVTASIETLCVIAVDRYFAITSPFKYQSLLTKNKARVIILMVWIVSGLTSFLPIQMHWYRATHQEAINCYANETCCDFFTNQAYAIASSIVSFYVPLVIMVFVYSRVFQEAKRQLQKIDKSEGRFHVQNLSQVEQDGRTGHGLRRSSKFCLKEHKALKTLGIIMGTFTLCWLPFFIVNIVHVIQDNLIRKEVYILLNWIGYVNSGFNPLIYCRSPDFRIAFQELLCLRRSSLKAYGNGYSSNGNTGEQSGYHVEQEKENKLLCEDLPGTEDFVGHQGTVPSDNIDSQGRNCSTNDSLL
Sequence of 5-hydroxytryptamine receptor 2A (Homo sapiens) (P28223 whole entry, looked up): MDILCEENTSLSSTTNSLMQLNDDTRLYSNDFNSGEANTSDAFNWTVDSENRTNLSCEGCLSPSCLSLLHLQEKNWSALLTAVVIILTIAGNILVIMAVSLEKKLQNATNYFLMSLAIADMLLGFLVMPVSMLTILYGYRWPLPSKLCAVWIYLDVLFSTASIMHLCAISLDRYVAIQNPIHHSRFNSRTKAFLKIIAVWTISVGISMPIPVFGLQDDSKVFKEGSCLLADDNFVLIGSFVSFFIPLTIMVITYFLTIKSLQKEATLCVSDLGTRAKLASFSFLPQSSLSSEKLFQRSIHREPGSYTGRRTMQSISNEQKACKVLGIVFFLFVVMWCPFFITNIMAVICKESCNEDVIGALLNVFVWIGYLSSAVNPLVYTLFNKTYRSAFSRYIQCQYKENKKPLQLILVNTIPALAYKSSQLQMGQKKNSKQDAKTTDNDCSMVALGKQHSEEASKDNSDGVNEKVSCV
Sequence of Gonadotropin-releasing hormone receptor (Homo sapiens) (P30968 whole entry, looked up): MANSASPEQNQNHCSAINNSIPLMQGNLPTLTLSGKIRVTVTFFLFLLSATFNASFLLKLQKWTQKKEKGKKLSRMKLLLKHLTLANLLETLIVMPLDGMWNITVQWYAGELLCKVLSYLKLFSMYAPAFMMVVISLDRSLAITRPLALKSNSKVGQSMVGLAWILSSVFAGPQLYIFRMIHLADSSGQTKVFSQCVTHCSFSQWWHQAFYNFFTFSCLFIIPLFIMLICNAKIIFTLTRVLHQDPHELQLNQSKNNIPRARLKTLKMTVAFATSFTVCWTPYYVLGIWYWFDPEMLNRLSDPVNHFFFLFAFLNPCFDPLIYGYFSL
Sequence of D(2) dopamine receptor (Homo sapiens) (P14416 whole entry, looked up): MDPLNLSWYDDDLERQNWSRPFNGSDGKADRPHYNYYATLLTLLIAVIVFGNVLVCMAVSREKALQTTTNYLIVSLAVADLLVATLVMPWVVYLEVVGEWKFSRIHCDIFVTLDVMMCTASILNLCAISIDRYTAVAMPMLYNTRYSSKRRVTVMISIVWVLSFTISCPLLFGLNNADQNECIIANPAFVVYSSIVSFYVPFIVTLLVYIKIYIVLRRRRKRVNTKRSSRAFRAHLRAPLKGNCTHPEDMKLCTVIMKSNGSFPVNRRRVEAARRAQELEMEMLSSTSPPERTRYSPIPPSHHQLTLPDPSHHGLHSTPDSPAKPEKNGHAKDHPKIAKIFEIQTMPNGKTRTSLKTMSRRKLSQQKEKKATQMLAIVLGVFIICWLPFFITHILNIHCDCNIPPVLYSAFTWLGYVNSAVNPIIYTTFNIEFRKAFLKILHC

With `O=C(O)c1ccccc1S`, the Potency result in experiment [1], in experiment [2], in experiment [3], in [4], in experiment [5] and in experiment [6] was “inactive” each time. Moreover, the Potency result in [7], in [8], in [9], in experiment [10], in experiment [11] and in experiment [12] was “inactive” in each case. Also, the Potency entry in experiment [13], in [14], in [15], in experiment [16], in experiment [17] and in experiment [18] was “inactive” in each case.

Consider `CC(C)(C)c1nnc(NS(=O)(=O)c2ccc(N)cc2)s1`, for which the Potency result in experiment [1], in [2], in experiment [3], in experiment [4], in experiment [5] and in [6] was “inactive” in each case. For the same compound, the Potency result in experiment [7], in experiment [8], in experiment [9], in experiment [19], in experiment [11] and in [13] was “inactive” throughout. In addition, the Potency entry in [14], in [15], in [16], in experiment [20], in [17] and in experiment [18] was “inactive” in each case.

As to `Nc1ccccc1N`, the Potency entry in experiment [1], in experiment [4], in experiment [5], in experiment [6], in experiment [7] and in experiment [8] was “inactive” in each case. The Potency entry in experiment [9], in experiment [19], in experiment [10], in [12], in experiment [16] and in experiment [17] was “inactive” each time. In experiment [18], the Potency result is “inactive”. In addition, the Potency in experiment [2] is 31.4 µM (active) and 7.7 µM (active); in experiment [3], 35.5 µM (active); in experiment [13], 56.2 µM (active) and inactive.

With `O=Cc1ccccc1C=O`, the Potency in experiment [1] was 61.1 µM (active) and inactive; in [2], 24.3 µM (active) and inactive; in experiment [12], 42.1 µM (active) and inactive; in experiment [20] it was 43.3 µM (active). Besides, the Potency entry in [3], in experiment [4], in experiment [7], in experiment [8], in experiment [9] and in experiment [10] was “inactive” in each case. Further, the Potency result in [11], in experiment [13], in [15], in [16], in experiment [17] and in [18] was “inactive” each time.

For `C/C(Cl)=C/CCl`, the Potency entry in experiment [1], in experiment [2], in experiment [3], in experiment [4], in experiment [5] and in experiment [6] was “inactive” throughout. The Potency entry in experiment [7], in experiment [8], in experiment [9], in experiment [19], in experiment [10] and in experiment [11] was “inactive” throughout. For the same compound, the Potency result in [13], in experiment [14], in experiment [15], in [16], in experiment [17] and in experiment [18] was “inactive” each time.

Regarding `O=C1CCCCCCCCCCCCCCCO1`, the Potency result in experiment [1], in experiment [2], in [3], in [4], in experiment [6] and in experiment [8] was “inactive” throughout. For the same compound, the Potency entry in experiment [9], in [19], in experiment [10], in experiment [11], in [12] and in experiment [13] was “inactive” in each case. In addition, the Potency entry in experiment [14], in experiment [15] and in experiment [16] was “inactive” each time.

Take `Cc1ccccc1C(=O)N1CC/C(=N\OS(=O)(=O)O)c2ccc(Cl)cc21`: the Potency entry in experiment [1], in experiment [2], in experiment [3], in [4], in experiment [5] and in [6] was “inactive” each time. Besides, the Potency entry in experiment [7], in experiment [8], in [9], in experiment [10], in [12] and in experiment [13] was “inactive” each time. Moreover, the Potency result in [14], in experiment [16], in [20], in experiment [17] and in [18] was “inactive” each time.

With `CCO[Si](OCC)(OCC)c1ccccc1`, the Potency result in [1], in [2], in experiment [3], in experiment [4], in [5] and in experiment [6] was “inactive” each time. For the same compound, the Potency result in [7], in experiment [8], in experiment [9], in experiment [19], in [10] and in [11] was “inactive” each time. For the same compound, the Potency entry in experiment [14], in experiment [15], in [16], in experiment [20], in [17] and in experiment [18] was “inactive” each time.

Source of the values: PubChem BioAssay (Tox21).
